According to the supplement of paper PMC10849652:
Targets with a hit are over-represented here; the source holds about 7,900 in all. About 0.6% of all pairs of compound and target were hits.

What was measured:
Test in all cases: log2 fold change, soluble protein after heating vs DMSO (PISA); higher = thermal stabilisation; K562 cells, 10 uM, 30 min; active = over 0.2 and 3.5 SD of the protein, either way, in both replicates (recomputed)
[1] = compound: CS(=O)(=O)c1ccc(-c2cnc(N)c(C(=O)Nc3ccccc3)n2)cc1
How it was run: (§1)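 K562 cells (2×10^6 cells/mL) were treated with 10 μM compound for 30 min, and aliquots were heated for 3 min over 48°C-58°C. Pooled aliquots were extracted in PBS with 0.5% NP-40 at 4°C, and the supernatant after 21,000xg for 90 min was measured by TMTpro 16plex LC-MS/MS with channel sums equalised. Reported thermal stability, relative to control samples and from duplicates, is a log2 fold change.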

crizotinib = compound: C[C@@H](Oc1cc(-c2cnn(C3CCNCC3)c2)cnc1N)c1c(Cl)ccc(F)c1Cl [crizotinib]
How it was run: as §1

[2] = compound: C[C@@H]1COCCN1C2=NC(=NC(=C2)C3(CC3)S(=O)(=O)C)C4=C5C=CNC5=CC=C4
How it was run: as §1

[3] = compound: C[C@H](C1=CC=C(C=C1)C(=O)NC2=C3C=CNC3=NC=C2)N
How it was run: as §1

duvelisib = compound: C[C@H](Nc1ncnc2nc[nH]c12)c1cc2cccc(Cl)c2c(=O)n1-c1ccccc1 [duvelisib]
How it was run: as §1

gandotinib = compound: Cc1cc(Nc2cc(CN3CCOCC3)c3nc(C)c(Cc4ccc(Cl)cc4F)n3n2)n[nH]1 [gandotinib]
How it was run: as §1

tozasertib = compound: Cc1cc(Nc2cc(N3CCN(C)CC3)nc(Sc3ccc(NC(=O)C4CC4)cc3)n2)n[nH]1 [tozasertib]
How it was run: as §1

[4] = compound: Cc1cc(SCc2sc(-c3ccc(C(F)(F)F)cc3)nc2C)ccc1OCC(=O)O
How it was run: as §1

doramapimod = compound: Cc1ccc(-n2nc(C(C)(C)C)cc2NC(=O)Nc2ccc(OCCN3CCOCC3)c3ccccc23)cc1 [doramapimod]
How it was run: as §1

ispinesib = compound: Cc1ccc(C(=O)N(CCCN)[C@@H](c2nc3cc(Cl)ccc3c(=O)n2Cc2ccccc2)C(C)C)cc1 [ispinesib]
How it was run: as §1

bafetinib = compound: Cc1ccc(NC(=O)c2ccc(CN3CC[C@H](N(C)C)C3)c(C(F)(F)F)c2)cc1Nc1nccc(-c2cncnc2)n1 [bafetinib]
How it was run: as §1

[5] = compound: Cc1cccc(CC(=O)N2CCc3c2ccc(-c2cn(C)c4ncnc(N)c24)c3F)n1
How it was run: as §1

nilotinib = compound: Cc1cn(-c2cc(NC(=O)c3ccc(C)c(Nc4nccc(-c5cccnc5)n4)c3)cc(C(F)(F)F)c2)cn1 [nilotinib]
How it was run: as §1

[6] = compound: Cc1nc(Nc2n[nH]c3c2CN(C(=O)N[C@H](CN(C)C)c2ccccc2)C3(C)C)c2sccc2n1
How it was run: as §1

dasatinib = compound: Cc1nc(Nc2ncc(C(=O)Nc3c(C)cccc3Cl)s2)cc(N2CCN(CCO)CC2)n1 [dasatinib]
How it was run: as §1

[7] = compound: Cc1ncc(-c2ccnc(Nc3ccc(S(C)(=O)=O)cc3)n2)n1C(C)C
How it was run: as §1

[8] = compound: Cn1cc(-c2ccc3c(c2)CCN3C(=O)Cc2cccc(C(F)(F)F)c2)c2c(N)ncnc21
How it was run: as §1

[9] = compound: Cn1cc(-c2ccc3nnc(C(F)(F)c4ccc5ncccc5c4)n3n2)cn1
How it was run: as §1

tipifarnib = compound: Cn1cncc1[C@@](N)(c1ccc(Cl)cc1)c1ccc2c(c1)c(-c1cccc(Cl)c1)cc(=O)n2C [tipifarnib]
How it was run: as §1

mubritinib = compound: FC(F)(F)c1ccc(/C=C/c2nc(COc3ccc(CCCCn4ccnn4)cc3)co2)cc1 [mubritinib]
How it was run: as §1

Measured: log2 fold change

GMEB2 (UniProt Q9UKD1)
UniProt Q9UKD1, sequence (Q9UKD1 whole entry, looked up): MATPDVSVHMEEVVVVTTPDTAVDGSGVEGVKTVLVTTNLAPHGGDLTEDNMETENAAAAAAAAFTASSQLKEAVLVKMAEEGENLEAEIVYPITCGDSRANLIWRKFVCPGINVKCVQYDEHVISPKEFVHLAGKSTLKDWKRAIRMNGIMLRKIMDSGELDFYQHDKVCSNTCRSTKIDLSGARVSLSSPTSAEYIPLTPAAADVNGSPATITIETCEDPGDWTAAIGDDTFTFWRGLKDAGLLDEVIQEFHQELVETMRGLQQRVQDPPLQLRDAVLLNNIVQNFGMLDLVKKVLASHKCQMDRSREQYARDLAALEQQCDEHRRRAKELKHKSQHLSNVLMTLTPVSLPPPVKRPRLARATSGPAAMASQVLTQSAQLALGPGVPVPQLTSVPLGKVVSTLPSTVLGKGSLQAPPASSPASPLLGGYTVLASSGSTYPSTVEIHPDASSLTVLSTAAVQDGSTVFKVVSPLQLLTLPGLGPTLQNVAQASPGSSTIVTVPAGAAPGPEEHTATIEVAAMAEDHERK
inactive: [1] -0.012 | crizotinib 0.041 | [2] -0.063 | [3] -0.09 | duvelisib -0.028 | gandotinib -0.001 | tozasertib 0.051 | [4] 0.009 | doramapimod 0.053 | ispinesib 0.071 | bafetinib 0.019 | [5] 0.013 | nilotinib 0.019 | [6] -0.021 | dasatinib -0.036 | [7] -0.05 | [8] -0.084 | [9] -0.006 | tipifarnib -0.011 | mubritinib -0.041

GATA1 (UniProt P15976)
UniProt P15976, sequence (P15976 whole entry, looked up): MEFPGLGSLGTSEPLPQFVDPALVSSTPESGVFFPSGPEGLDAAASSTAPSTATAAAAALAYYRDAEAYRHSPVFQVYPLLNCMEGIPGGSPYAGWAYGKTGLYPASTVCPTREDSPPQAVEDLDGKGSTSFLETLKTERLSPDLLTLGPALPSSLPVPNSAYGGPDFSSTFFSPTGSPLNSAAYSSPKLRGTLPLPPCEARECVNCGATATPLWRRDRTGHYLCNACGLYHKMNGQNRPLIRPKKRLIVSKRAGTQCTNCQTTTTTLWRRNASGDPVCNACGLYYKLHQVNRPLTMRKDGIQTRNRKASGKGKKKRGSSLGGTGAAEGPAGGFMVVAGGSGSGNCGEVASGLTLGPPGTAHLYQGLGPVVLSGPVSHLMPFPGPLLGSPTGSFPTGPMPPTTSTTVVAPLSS
inactive: [1] 0.03 | crizotinib 0.16 | [2] -0.032 | [3] 0.046 | duvelisib -0.061 | gandotinib 0.112 | tozasertib 0.031 | [4] -0.071 | doramapimod 0.017 | ispinesib -0.063 | bafetinib -0.09 | [5] 0.007 | nilotinib 0.028 | [6] 0.033 | dasatinib 0.157 | [7] -0.008 | [8] -0.084 | [9] -0.017 | tipifarnib -0.015 | mubritinib -0.033

HSD17B12 (UniProt Q53GQ0)
UniProt Q53GQ0, sequence (Q53GQ0 whole entry, looked up): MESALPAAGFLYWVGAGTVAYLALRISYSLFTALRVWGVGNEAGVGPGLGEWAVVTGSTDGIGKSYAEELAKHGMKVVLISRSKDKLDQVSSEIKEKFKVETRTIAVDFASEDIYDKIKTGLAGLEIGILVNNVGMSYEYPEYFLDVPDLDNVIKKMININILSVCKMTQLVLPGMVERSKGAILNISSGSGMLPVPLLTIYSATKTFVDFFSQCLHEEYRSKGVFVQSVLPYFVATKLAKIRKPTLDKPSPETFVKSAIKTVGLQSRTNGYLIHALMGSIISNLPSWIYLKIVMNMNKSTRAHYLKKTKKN
active: gandotinib 0.371
inactive: [1] 0.046 | crizotinib 0.191 | [2] 0.012 | [3] -0.061 | duvelisib 0.063 | tozasertib -0.018 | [4] 0.055 | doramapimod -0.009 | ispinesib 0.243 | bafetinib 0.067 | [5] -0.039 | nilotinib 0.184 | [6] -0.039 | dasatinib -0.095 | [7] 0.002 | [8] 0.092 | [9] -0.02 | tipifarnib 0.089 | mubritinib -0.018

HDHD2 (UniProt Q9H0R4)
UniProt Q9H0R4, sequence (Q9H0R4 whole entry, looked up): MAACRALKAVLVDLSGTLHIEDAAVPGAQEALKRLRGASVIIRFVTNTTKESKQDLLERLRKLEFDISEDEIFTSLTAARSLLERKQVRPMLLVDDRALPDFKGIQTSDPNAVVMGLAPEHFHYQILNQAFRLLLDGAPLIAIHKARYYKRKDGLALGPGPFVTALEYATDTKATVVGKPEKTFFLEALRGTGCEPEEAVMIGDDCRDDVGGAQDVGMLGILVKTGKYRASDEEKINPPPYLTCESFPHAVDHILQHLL
inactive: [1] -0.11 | crizotinib -0.031 | [2] -0.01 | [3] 0.001 | duvelisib -0.019 | gandotinib 0 | tozasertib -0.039 | [4] -0.023 | doramapimod -0.081 | ispinesib 0.004 | bafetinib 0.068 | [5] 0.018 | nilotinib 0.024 | [6] -0.04 | dasatinib 0.042 | [7] 0.006 | [8] 0.019 | [9] 0.028 | tipifarnib -0.011 | mubritinib 0.045

GABPA (UniProt Q06546)
UniProt Q06546, sequence (Q06546 whole entry, looked up): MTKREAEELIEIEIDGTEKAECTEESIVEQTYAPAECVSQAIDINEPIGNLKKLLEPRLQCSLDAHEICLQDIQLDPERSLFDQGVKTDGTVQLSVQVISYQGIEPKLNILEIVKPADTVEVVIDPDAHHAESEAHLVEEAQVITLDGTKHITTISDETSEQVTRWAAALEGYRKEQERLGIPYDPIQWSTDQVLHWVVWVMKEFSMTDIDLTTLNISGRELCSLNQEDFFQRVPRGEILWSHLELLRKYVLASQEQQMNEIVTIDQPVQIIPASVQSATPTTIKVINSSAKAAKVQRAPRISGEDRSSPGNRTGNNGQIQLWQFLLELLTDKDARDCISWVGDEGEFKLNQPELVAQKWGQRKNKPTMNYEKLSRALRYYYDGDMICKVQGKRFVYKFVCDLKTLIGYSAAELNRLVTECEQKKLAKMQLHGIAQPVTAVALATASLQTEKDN
inactive: [1] 0.059 | crizotinib -0.028 | [2] 0.126 | [3] 0.012 | duvelisib 0.089 | gandotinib -0.029 | tozasertib 0.025 | [4] 0.068 | doramapimod -0.018 | ispinesib -0.099 | bafetinib -0.036 | [5] 0.034 | nilotinib -0.103 | [6] -0.115 | dasatinib -0.12 | [7] -0.026 | [8] 0.048 | [9] 0.111 | tipifarnib -0.149 | mubritinib 0.019

FANCD2 isoform 1 (UniProt Q9BXW9)
UniProt Q9BXW9, sequence (Q9BXW9 whole entry, looked up): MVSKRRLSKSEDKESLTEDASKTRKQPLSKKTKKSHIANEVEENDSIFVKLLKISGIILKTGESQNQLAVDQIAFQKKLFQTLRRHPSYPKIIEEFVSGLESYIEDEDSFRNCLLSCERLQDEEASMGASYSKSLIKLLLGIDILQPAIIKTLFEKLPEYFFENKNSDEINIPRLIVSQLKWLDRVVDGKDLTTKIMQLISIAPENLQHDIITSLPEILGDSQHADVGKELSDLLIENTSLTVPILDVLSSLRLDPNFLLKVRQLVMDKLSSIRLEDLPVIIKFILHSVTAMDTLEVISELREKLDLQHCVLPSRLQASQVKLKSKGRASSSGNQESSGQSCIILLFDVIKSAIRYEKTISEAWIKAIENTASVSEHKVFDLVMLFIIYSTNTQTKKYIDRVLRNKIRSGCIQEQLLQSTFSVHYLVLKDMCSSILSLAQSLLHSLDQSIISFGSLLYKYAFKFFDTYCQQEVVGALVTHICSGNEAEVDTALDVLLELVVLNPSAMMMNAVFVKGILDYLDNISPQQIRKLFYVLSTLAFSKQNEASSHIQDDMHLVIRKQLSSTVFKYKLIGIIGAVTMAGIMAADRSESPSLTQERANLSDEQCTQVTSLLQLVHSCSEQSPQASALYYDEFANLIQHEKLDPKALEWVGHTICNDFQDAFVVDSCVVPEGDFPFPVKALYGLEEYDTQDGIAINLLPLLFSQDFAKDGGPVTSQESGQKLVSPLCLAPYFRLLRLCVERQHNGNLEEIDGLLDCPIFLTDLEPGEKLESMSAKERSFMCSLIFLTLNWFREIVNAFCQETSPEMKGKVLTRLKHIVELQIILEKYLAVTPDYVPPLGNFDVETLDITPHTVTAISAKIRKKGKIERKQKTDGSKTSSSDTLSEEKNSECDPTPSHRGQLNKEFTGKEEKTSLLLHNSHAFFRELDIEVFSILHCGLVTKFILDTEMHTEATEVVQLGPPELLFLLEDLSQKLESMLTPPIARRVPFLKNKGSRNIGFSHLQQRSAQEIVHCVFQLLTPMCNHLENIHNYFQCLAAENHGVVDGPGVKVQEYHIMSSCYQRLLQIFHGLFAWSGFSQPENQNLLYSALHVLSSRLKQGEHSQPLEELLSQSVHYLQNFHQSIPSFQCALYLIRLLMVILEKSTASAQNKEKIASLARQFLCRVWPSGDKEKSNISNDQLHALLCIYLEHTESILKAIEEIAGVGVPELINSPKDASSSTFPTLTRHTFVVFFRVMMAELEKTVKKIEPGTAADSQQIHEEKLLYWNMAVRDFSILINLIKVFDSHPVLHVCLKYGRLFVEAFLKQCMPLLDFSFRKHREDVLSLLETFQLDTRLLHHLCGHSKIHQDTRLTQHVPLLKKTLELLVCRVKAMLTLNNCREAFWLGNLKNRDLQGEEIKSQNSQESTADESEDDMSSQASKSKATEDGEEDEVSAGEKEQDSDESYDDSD
inactive: [1] -0.056 | crizotinib -0.052 | [2] 0.127 | [3] -0.014 | duvelisib -0.014 | gandotinib -0.135 | tozasertib 0.003 | [4] 0.034 | doramapimod 0.004 | ispinesib -0.096 | bafetinib -0.06 | [5] -0.014 | nilotinib -0.145 | [6] 0.15 | dasatinib -0.167 | [7] -0.119 | [8] 0.126 | [9] 0.1 | tipifarnib -0.024 | mubritinib 0.052

GOLPH3 (UniProt Q9H4A6)
UniProt Q9H4A6, sequence (Q9H4A6 whole entry, looked up): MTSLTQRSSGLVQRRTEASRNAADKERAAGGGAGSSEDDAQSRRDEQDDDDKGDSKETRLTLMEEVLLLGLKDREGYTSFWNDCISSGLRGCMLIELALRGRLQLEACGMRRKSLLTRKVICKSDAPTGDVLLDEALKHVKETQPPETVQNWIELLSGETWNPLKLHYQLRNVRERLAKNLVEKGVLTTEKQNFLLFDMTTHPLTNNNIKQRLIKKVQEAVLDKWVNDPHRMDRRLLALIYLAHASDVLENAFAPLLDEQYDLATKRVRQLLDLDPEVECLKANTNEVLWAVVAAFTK
inactive: [1] -0.028 | crizotinib 0.176 | [2] 0.006 | [3] -0.038 | duvelisib 0.047 | gandotinib -0.112 | tozasertib 0.024 | [4] 0.012 | doramapimod -0.011 | bafetinib 0.074 | [5] 0.032 | nilotinib -0.021 | [6] -0.015 | dasatinib -0.123 | [7] -0.013 | [8] 0.02 | [9] -0.013 | tipifarnib -0.028 | mubritinib 0.07
active: ispinesib 0.379

HNRNPC isoform 2 (UniProt P07910)
inactive: [1] -0.176 | crizotinib -0.061 | [2] -0.239 | [3] 0.532 | duvelisib -0.076 | gandotinib 0.197 | tozasertib 0.05 | [4] 0.125 | doramapimod 0.088 | ispinesib -0.35 | bafetinib 0.159 | [5] -0.228 | nilotinib 0.054 | [6] -0.099 | dasatinib 0.425 | [7] -0.286 | [8] -0.431 | [9] -0.173 | tipifarnib 0.596 | mubritinib -0.268

GPAT4 (UniProt Q86UL3)
active: crizotinib 0.287
inactive: [1] 0.15 | [2] 0.066 | [3] -0.071 | duvelisib 0.017 | gandotinib -0.009 | tozasertib 0.063 | [4] 0.061 | doramapimod -0.063 | ispinesib 0.194 | bafetinib -0.138 | [5] -0.028 | nilotinib -0.047 | [6] 0.049 | dasatinib -0.024 | [7] -0.009 | [8] 0.093 | [9] -0.018 | tipifarnib -0.069 | mubritinib -0.008

GALNT2 (UniProt Q10471)
UniProt Q10471, sequence (Q10471 whole entry, looked up): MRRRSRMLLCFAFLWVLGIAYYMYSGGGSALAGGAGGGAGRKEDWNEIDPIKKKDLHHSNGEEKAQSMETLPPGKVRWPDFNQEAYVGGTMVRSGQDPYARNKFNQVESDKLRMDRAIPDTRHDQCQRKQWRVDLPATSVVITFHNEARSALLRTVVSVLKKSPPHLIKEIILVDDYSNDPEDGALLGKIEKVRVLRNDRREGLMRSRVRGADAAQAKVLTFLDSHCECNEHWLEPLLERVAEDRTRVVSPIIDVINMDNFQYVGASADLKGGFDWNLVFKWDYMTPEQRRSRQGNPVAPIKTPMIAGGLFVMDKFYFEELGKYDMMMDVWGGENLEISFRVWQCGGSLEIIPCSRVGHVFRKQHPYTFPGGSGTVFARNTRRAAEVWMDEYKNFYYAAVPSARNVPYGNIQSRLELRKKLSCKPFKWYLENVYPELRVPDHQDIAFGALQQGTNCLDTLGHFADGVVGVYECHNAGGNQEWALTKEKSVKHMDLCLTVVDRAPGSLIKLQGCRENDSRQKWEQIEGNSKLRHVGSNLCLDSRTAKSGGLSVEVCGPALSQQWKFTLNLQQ
inactive: [1] 0.056 | crizotinib -0.005 | [2] 0.093 | [3] -0.015 | duvelisib 0.05 | gandotinib -0.024 | tozasertib -0.065 | [4] 0.022 | doramapimod -0.001 | ispinesib 0.034 | bafetinib -0.046 | [5] 0.041 | nilotinib -0.07 | [6] -0.066 | dasatinib -0.004 | [7] 0.056 | [8] 0.032 | [9] -0.018 | tipifarnib 0.008 | mubritinib 0.008

GUK1 isoform 2 (UniProt Q16774)
UniProt Q16774, sequence (Q16774 whole entry, looked up): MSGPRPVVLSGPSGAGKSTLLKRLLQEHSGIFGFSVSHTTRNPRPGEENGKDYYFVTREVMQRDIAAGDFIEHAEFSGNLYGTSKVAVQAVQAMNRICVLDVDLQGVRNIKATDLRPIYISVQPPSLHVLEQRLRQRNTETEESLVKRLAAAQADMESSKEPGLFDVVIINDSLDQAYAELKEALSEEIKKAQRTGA
active: mubritinib 0.397
inactive: [1] 0.13 | crizotinib -0.007 | [2] 0.161 | [3] 0.049 | duvelisib 0.123 | gandotinib -0.03 | tozasertib 0.018 | [4] 0.102 | doramapimod -0.004 | ispinesib 0.012 | bafetinib 0.134 | [5] 0.053 | nilotinib 0.226 | [6] -0.056 | dasatinib -0.109 | [7] 0.054 | [8] 0.058 | [9] -0.007 | tipifarnib -0.15

FDXR isoform 7 (UniProt P22570)
inactive: [1] 0.038 | crizotinib -0.036 | [2] 0.117 | [3] -0.01 | duvelisib 0.11 | gandotinib -0.064 | tozasertib -0.105 | [4] 0.023 | doramapimod -0.013 | ispinesib -0.138 | bafetinib -0.012 | [5] -0.162 | nilotinib -0.031 | [6] -0.015 | dasatinib -0.245 | [7] -0.042 | [8] -0.023 | [9] 0.038 | tipifarnib -0.002
active: mubritinib -0.643

GTF3C4 (UniProt Q9UKN8)
inactive: [1] -0.011 | crizotinib 0.078 | [2] 0.04 | [3] -0.015 | duvelisib 0.035 | gandotinib -0.05 | tozasertib 0.059 | [4] -0.063 | doramapimod -0.019 | ispinesib 0.06 | bafetinib -0.065 | [5] 0.019 | nilotinib -0.034 | [6] -0.069 | dasatinib -0.024 | [7] 0.036 | [8] -0.017 | [9] -0.007 | tipifarnib 0.014 | mubritinib 0.01

IFRD2 isoform 2 (UniProt Q12894)
UniProt Q12894, sequence (Q12894 whole entry, looked up): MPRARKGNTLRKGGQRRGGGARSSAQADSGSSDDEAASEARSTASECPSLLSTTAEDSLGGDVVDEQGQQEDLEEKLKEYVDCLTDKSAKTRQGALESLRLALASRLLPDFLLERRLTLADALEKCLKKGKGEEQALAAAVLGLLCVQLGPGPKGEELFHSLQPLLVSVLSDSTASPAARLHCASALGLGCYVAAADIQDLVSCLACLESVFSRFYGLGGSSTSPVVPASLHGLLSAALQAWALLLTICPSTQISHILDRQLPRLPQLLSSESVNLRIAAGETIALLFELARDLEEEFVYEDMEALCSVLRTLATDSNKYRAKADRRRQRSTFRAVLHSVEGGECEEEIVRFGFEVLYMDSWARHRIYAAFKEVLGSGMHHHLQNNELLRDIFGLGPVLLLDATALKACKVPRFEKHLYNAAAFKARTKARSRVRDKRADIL
inactive: [1] 0.352 | crizotinib -0.047 | [2] 0.396 | [3] -0.035 | duvelisib 0.024 | gandotinib 0.155 | tozasertib -0.123 | [4] -0.059 | doramapimod 0.052 | ispinesib 0.089 | bafetinib -0.083 | [5] -0.019 | nilotinib 0.153 | [6] 0.047 | dasatinib 0.028 | [7] 0.236 | [8] 0.07 | [9] -0.176 | tipifarnib 0.08 | mubritinib 0.073

HIP1R (UniProt O75146)
inactive: [1] 0.016 | crizotinib -0.1 | [2] 0.058 | [3] 0.026 | duvelisib -0.045 | gandotinib -0.069 | tozasertib -0.008 | [4] 0.029 | doramapimod 0.007 | ispinesib -0.097 | bafetinib -0.021 | [5] 0.043 | nilotinib -0.11 | [6] 0.016 | dasatinib -0.144 | [7] -0.019 | [8] 0.022 | [9] -0.013 | tipifarnib -0.075 | mubritinib 0.036

FANCI (UniProt Q9NVI1)
inactive: [1] -0.074 | crizotinib -0.138 | [2] 0.139 | [3] 0 | duvelisib 0.031 | gandotinib -0.14 | tozasertib 0.029 | [4] 0.038 | doramapimod -0.021 | ispinesib -0.071 | bafetinib -0.043 | [5] 0.041 | nilotinib -0.13 | [6] 0.113 | dasatinib -0.118 | [7] -0.085 | [8] 0.075 | [9] 0.098 | tipifarnib -0.027 | mubritinib 0.086
